# In PubChem BioAssay (NCI):
# This is part of a sample that, as a whole, favours compounds with a hit. Of some 79,000 tested, about 15% had one in any assay. Unmarked numbers belong to inactive results. The source made the active and inactive calls. Rule as the data show it: active = growth inhibition above about 70%; inactive = the rest.
# Columns and labels:
# [1] = NCI Yeast Anticancer Drug Screen. Data for the rad50 strain (AID 155);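 also: 0% = growth of vehicle-only cultures of the same strain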; conditions: S. cerevisiae rad50 strain growth inhibition, active compounds read high
# In short: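 Vehicle-treated cultures provide the reference for the growth inhibition reported for compound-exposed, repair-deficient yeast.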
# [2] = NCI Yeast Anticancer Drug Screen. Data for the mec2-1 strain (AID 157); conditions: S. cerevisiae mec2-1 strain, active compounds read high
# In short: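 Compounds were applied to mec2-1 yeast cells. Their growth was then compared with that of vehicle-treated cultures to give growth inhibition.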
# [3] = NCI Yeast Anticancer Drug Screen. Data for the sgs1 mgt1 strain (AID 161);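 also: 0% = growth of cultures given vehicle only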; conditions: S. cerevisiae sgs1 mgt1 strain, active compounds read high
# In short: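 Compounds are added to genetically altered yeast, and growth is compared with cultures given vehicle alone to give percent inhibition.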
# [4] = NCI Yeast Anticancer Drug Screen. Data for the cln2 rad14 strain (AID 165);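 also: 0% = growth equal to vehicle treated cultures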; conditions: S. cerevisiae cln2 rad14 strain, active compounds read high
# In short: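 Strain: cln2 rad14 yeast, altered in cell cycle control and DNA damage repair. Read-out: growth inhibition vs vehicle.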
# [5] = NCI Yeast Anticancer Drug Screen. Data for the bub3 strain (AID 167); conditions: S. cerevisiae bub3 mutant strain, active compounds read high
# In short: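 Mutant yeast screening strain plus compound; vehicle-treated cultures serve as the 0% inhibition reference.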
# [6] = NCI Yeast Anticancer Drug Screen. Data for the mlh1 rad18 strain (AID 175); conditions: S. cerevisiae mlh1 rad18 strain growth inhibition, active compounds read high
# In short: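 A repair-deficient yeast strain is exposed to test compound, and growth is scored relative to vehicle-treated controls.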
# [7] = at 5.0 µM (retest, dose inferred, filed as 0.5)
# [8] = at 50.0 µM (retest, dose inferred, filed as 5.0)
SMILES,"growth inhibition [1, 7]","growth inhibition [1, 8]",growth inhibition ([1]; at 50.0 µM),"growth inhibition [2, 7]","growth inhibition [2, 8]",growth inhibition ([2]; at 50.0 µM),"growth inhibition [3, 7]","growth inhibition [3, 8]",growth inhibition ([3]; at 50.0 µM),"growth inhibition [4, 7]","growth inhibition [4, 8]",growth inhibition ([4]; at 50.0 µM),"growth inhibition [5, 7]","growth inhibition [5, 8]",growth inhibition ([5]; at 50.0 µM),"growth inhibition [6, 7]","growth inhibition [6, 8]",growth inhibition ([6]; at 50.0 µM)
O=C(CCCSCCCC(=O)NNc1ccccc1)NNc1ccccc1,31%,88% (active),96.2% (active),16%,95% (active),40.7%,30%,94% (active),87.4% (active),21%,92% (active),86.7% (active),45%,98% (active),96.5% (active),54%,98% (active),97.8% (active)
N#CN=[N+]([O-])c1ccc(C(=O)O)cc1,80% (active),89% (active),91.5% (active),87% (active),93% (active),93.8% (active),96% (active),91% (active),91.3% (active),99% (active),84% (active),91.6% (active),96% (active),87% (active),91.5% (active),96% (active),89% (active),90.9% (active)
Cc1cc(C)c(Cc2ccccc2O)cc1Cc1ccccc1O,33%,47%,90.5% (active),35%,46%,91.7% (active),80% (active),97% (active),92.5% (active),65%,99% (active),90.7% (active),87% (active),98% (active),90.1% (active),34%,38%,89.7% (active)
ClCc1ccc(OCc2ccccc2)c(OCc2ccccc2)c1,4%,51%,79% (active),2%,67%,62.3%,4%,87% (active),89.2% (active),0%,48%,82.3% (active),6%,77% (active),87.2% (active),17%,87% (active),94.2% (active)
